# Compound activity: PubChem BioAssay, National Center for Advancing Translational Sciences (NCATS)
# Only some compounds are listed: those with a hit (about 21% of all), similar ones and a draw of the others.
# DT40 TDP1 CPT: growth inhibition of DT40 Tdp1-/-;hTDP1 cells with camptothecin (screen for TDP1 inhibitors). chicken DT40 Tdp1-/-;hTDP1 cells + 20 nM CPT, ATP luminescence, 48 h. Potency, µM (titrated, usually from 46.2 µM), for inactives: top-dose activity change, negative = growth inhibition, usual class: inhibitors. 420,000 tested, 12% active; also: potency is read from the fitted curve at half-maximal effect; nearly all actives have a fitted effect of over 55% in size
#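 Cell growth measured by CellTiter-Glo luminescence after a minimum 48 h, 37 C compound exposure with 20 nM CPT in Tdp1-knockout DT40 cells stably expressing hTDP1, seeded 400/well; qHTS titration format.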
# RORgamma inh: ROR gamma (mouse) transcription inhibition; P51450; Drosophila S2 Gal4-RORgamma UAS-luciferase reporter, 20 h; Potency, µM (doses to about 53.6 µM), for the others: top-dose activity change, negative = inhibition, usual class: inhibitors; 310,000 tested, 5.4% active; also: potency is read from the fitted curve at half-maximal effect; nearly all actives have a fitted effect of over 60% in size
# Target sequence (P51450 whole entry, looked up, the tested form may be a part): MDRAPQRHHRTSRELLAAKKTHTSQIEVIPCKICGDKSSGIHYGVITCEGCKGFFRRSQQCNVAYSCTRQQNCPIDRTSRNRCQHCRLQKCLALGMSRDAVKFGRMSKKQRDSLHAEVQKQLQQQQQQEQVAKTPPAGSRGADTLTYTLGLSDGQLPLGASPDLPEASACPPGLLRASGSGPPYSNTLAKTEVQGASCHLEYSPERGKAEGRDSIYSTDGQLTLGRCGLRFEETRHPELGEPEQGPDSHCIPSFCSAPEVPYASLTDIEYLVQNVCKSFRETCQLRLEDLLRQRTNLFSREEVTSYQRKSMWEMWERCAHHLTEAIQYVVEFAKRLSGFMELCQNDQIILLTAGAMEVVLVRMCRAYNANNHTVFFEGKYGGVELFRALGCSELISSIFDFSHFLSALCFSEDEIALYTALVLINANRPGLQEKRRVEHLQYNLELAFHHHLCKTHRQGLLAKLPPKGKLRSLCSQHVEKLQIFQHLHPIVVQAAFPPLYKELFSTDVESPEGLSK
#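 Schneider cells (Drosophila), stable Gal4 DBD–ROR gamma + UAS-luc; 1 hr cmpd preincubation; Cu2+ induction 700 uM final; 20 hr ambient; luminescence.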
# ELG1 repair inh: ELG1-dependent DNA repair inhibition; HEK293T ELG1-luciferase reporter, luminescence, 16 h; DNA damage induced by 5-fluorouridine; Potency, µM (doses to about 46.1 µM), for the others: at the highest dose activity change, negative = inhibition, hits mostly inhibitors; 330,000 tested, 2.3% active; also: potency is read from the fitted curve at half-maximal effect; nearly all actives have a fitted effect of over 55% in size
#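 5-Fluorouridine DNA damage + compound/DMSO, 2,000 cells/well, 16 h, 37 °C/5% CO2. ONE-Glo, 30 min RT, luminescence. Readout = decrease in reporter signal.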
# TDP1 cell noCPT: qHTS for Inhibitors of human tyrosyl-DNA phosphodiesterase 1 (TDP1): qHTS in cells in absence of CPT. DT40 Tdp1-/- hTDP1 cells, no CPT, ATP luminescence, 48 h. Potency, µM (titrated, usually from 46.2 µM), for the others: top-dose activity change, negative = growth inhibition, hits mostly inhibitors. 420,000 tested, 15% active. AID 686978, 2013; also: potency is read from the fitted curve at half-maximal effect; nearly all actives have a fitted effect of over 55% in size
#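 DT40 Tdp1-/-;hTDP1 cells, no CPT (DMSO vehicle only), 400 cells/well; compounds pin-transferred; ≥48 hr, 37 °C; CellTiter-Glo 30 min RT dark, luminescence read.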
# IL-1B inflam inh: inflammasome signaling inhibition, IL-1 beta readout | activity change, % at 57.5 µM | THP-1 LPS/ATP IL-1B secretion, AlphaLISA, 16 h; hits give low values | 360,000 tested, 4.7% active | AID 743279; in the data active = activity change below about -50%; inconclusive = mostly about -30% to -49%
#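 THP-1 cells pretreated 1 hr with compounds (up to 57.5 uM final), then stimulated with LPS (250 ng/mL final) plus ATP (1.25 mM final); secreted IL-1B measured by AlphaLISA after 16 hr, decreased signal indicating inhibition.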
# VP16 counter: counter-screen for ROR gamma inhibitors: Gal4-VP16 reporter. Potency, µM (doses to about 53.6 µM), inactives show at the highest dose activity, negative = inhibition, hits mostly inhibitors. Drosophila S2 Gal4-VP16 UAS-luciferase, luminescence, 20 h. 310,000 tested, 3.5% active. AID 2546;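 also: Gal4-VP16 expression switched on by copper sulfate through the metallothionein promoter; potency is read from the fitted curve at half-maximal effect; nearly all actives have a fitted effect of over 50% in size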
# * = called active by the depositor; i = inactive; ? = inconclusive; / = no result shown; ! = not active in a repeat; [ ] = remark or other dose. Unless noted, calls follow the shape of the dose curve; as a rule, active = well fitted curve in the direction sought with a large enough effect; inconclusive = small, poorly fitted or top-dose-only effect, or another doubt; inactive = no such curve, though single readings can be large; an effect the other way counts as inactive or inconclusive. % is scaled to controls: 0 for no effect and ±100 for the full control effect.
SMILES,DT40 TDP1 CPT,RORgamma inh,ELG1 repair inh,TDP1 cell noCPT,IL-1B inflam inh,VP16 counter
CN(c1ccc(F)cc1)S(=O)(=O)c1ccc(Cl)c(C(=O)NCC(c2ccco2)N2CCCCC2)c1 (stereo unspecified),2.31µM*,/,-15.1%,2.31µM*,-18.5,/
O=C1NC(=S)NC1=Cc1ccc2c(c1)CCC2,16.4µM*,/,/,?,-8.8,/
Cc1ccccc1OCCSc1nc2ccc(NC(=O)c3cccc(F)c3)cc2s1,16.4µM*,/,/,11.6µM*,/,/
COc1ccc(-c2nc(S(=O)(=O)c3ccccc3)c(N3CCCC3)o2)cc1,-0.7%,/,/,-4.7%,5.3,/
Cc1cc(C)nc(Nc2nc(C(N)Cc3ccc(Cl)cc3)cs2)n1 (stereo unspecified),18.4µM*,/,/,18.4µM*,?,/
CCCOc1ccc(NC(=O)CC2C(=O)N(c3ccc(Cl)cc3)C(=O)N2CCc2ccncc2)cc1 (stereo unspecified),?,/,/,25.9µM*,/,/
COc1cccc(CNC(=O)c2ccc3c(c2)nc2n3CCC(C)C2)c1OC (stereo unspecified),-26.4%,/,/,-16.8%,/,/
CCc1c(C)sc(NC(=S)N2CCN(CC)CC2)c1C(=O)OC,?,-5.9%,-13.7%,?,-56.1*,-13.8%
CCCCN1C[C@H](Cc2ccccc2)[C@@H](CC(=O)Nc2ccc(OC)cc2)C1=O,0.3%,/,/,1.6%,-22.2,/
CCOC(=O)c1cc(S(=O)(=O)N2CCN(c3cc(Cl)ccc3C)CC2)[nH]n1,11.6µM*,/,/,?,/,/
COc1cccc(NC(=O)CCC(=O)N2Cc3ccccc3Oc3ncccc32)c1,-23.6%,/,/,-17.6%,/,/
CN1CCN(c2ccc(CNC(=O)C3(C)Cc4c(-c5ccc6c(c5)OCO6)ccnc4O3)cc2)CC1 (stereo unspecified),?,/,/,14.6µM*,?,/
O=C(c1coc(=O)c(Br)c1)N1CCC(C(O)(c2ccccc2)c2ccccc2)CC1,0.651µM*,26.0%,13.8%,1.84µM*,-16.6,21.1%
COc1ccc(-c2cc(C(=O)Nc3ccc(Cl)cc3Cl)c3ccccc3n2)cc1OC,?,21.7%,?,?,17.7,-4.6%
Cc1nc(NS(=O)(=O)c2ccc(Cl)s2)c2c3c(sc2n1)CCCC3,?,15.3%,?,?,43.8,-4.1%
Cc1ccc(OCC(=O)N2CCCCCCC2)cc1C,-4.1%,21.9%,?,?,39.8,1.9%
COc1cc(C(=O)N2CCc3ccccc32)cc(OC)c1OC,-1.3%,31.5%,-6.1%,-26.7%,15.2,-1.1%
O=C(Nc1cccc(C(F)(F)F)c1)c1cccc(NS(=O)(=O)c2ccc(O)c(C(=O)O)c2)c1,11.8%,17.4%,25.6%,-0.3%,7.1,-1.0%
Cc1cc(NC(=O)/C(C#N)=C/c2ccc(-c3ccc(SC(F)F)cc3)o2)n(-c2ccccc2)n1,?,29.7%,7.6%,18.4µM*,-6.0,6.7%
Nc1ccc(C(=O)N/N=C/c2c[nH]c3ccccc23)cc1,5.7%,7.9%,18.7%,2.0%,1.8,-6.4%
COc1cc(OC)cc(-c2nnc(SCc3cccc(C(=O)O)c3)o2)c1,-10.7%,?,-0.7%,3.1%,-9.3,7.08µM*
O=C1CC(c2cccc(Cl)c2Cl)c2cc3c(cc2N1)OCCO3 (stereo unspecified),?,/,/,20.6µM*,/,/
O=C(Cn1cc([N+](=O)[O-])ccc1=O)NCC1COc2ccccc2O1 (stereo unspecified),-5.1%,/,0.2%,?,30.3,/
Nc1nc(-c2ccccc2)cc(-c2ccccc2O)n1,?,?,10.9%,?,-60.7*,2.4%
O=C(CCSCCC(=O)NN=Cc1ccccc1O)NN=Cc1ccccc1O,-24.3%,/,/,-23.7%,29.0,/
SMILES,DT40 TDP1 CPT,RORgamma inh,ELG1 repair inh,TDP1 cell noCPT,IL-1B inflam inh,VP16 counter
Oc1ccc(/C=N/n2c(-c3ccccc3)n[nH]c2=S)cc1,?,?,0.0%,?,7.8,-8.7%
S=C1NC[C@H](Cc2cccc3ccccc23)N1CC1CCCCC1,?,0.708µM*,-17.5%,23.1µM*,18.5,5.01µM*
CCC(C)(C)n1nnnc1CN(Cc1cc2cc(OC)c(OC)cc2[nH]c1=O)C1CCCC1,-34.4%,29.1%,?,?,-10.7,-6.8%
COc1ccc(NC(=O)COC(=O)CCC2CCCC2)c(OC)c1,-1.8%,/,0.0%,24.6%,-1.1,/
CCc1ccc(CNC(=O)CCCn2ccc3cc(S(=O)(=O)N4CCCC4)ccc32)cc1,4.61µM*,/,/,4.11µM*,/,/
CCSc1nnc(NC(=O)CN2C(=O)N(C)C3(CCCCC3)C2=O)s1,-4.6%,/,-7.9%,2.5%,1.0,/
CCN(CC(=O)Nc1ccc2c(c1)CCC2)Cc1nc2ccccc2c(=O)[nH]1,3.66µM*,5.01µM*,?,8.2µM*,4.2,-3.2%[0.365 µM]
COc1ccc(/C=C\C(=O)CC(O)(c2ccccc2)C(F)(F)F)cc1 (stereo unspecified),16.4µM*,?,-17.4%,14.6µM*,-74.2*,-8.3%
CCc1cc2c(=O)c(-c3cnn(-c4ccccc4)c3)c(C)oc2cc1OCC(=O)Nc1cccc(C)c1,3.26µM*,-19.3%[10 µM],-0.5%,5.17µM*,-0.9,-8.5%
CCn1c(=O)c(=O)n(CC)c2cc(N3CCCCC3)c(NC(=O)c3ccc(OC)c(OC)c3)cc21,13µM*,/,/,9.2µM*,/,/
COc1ccc(F)cc1C(=O)C1CCCN(Cc2ccc(Oc3ncccn3)cc2)C1 (stereo unspecified),-24.1%,24.3%,-15.8%,?,-5.9,22.0%
Oc1ccccc1/C=N/n1c(COc2ccccc2)n[nH]c1=S,-2.9%,11.2µM*,7.3%,-22.3%,23.9,-28.7%
CCc1ccc(Nc2n[n+](C)c(-c3ccncc3)s2)cc1,16.4µM*,-29.5%,28.7%,25.9µM*,36.7,7.9%
Cc1ccnc(NC(=O)COc2ccccc2[N+](=O)[O-])c1,/,11.2µM*,?,/,/,?
O=c1c(-c2ccc(O)cc2)coc2cc(O[C@@H]3O[C@H](CO)[C@H](O)[C@H](O)[C@H]3O)ccc12,/,7.5%,/,/,/,29.2%
CC(C)n1c(SCC(=O)N2CCCCC2)nc2c1c(=O)n(C)c(=O)n2C,-8.4%,3.1%,-1.8%,-18.6%,66.1,-16.8%
Cc1ccc(N2CCN(c3ccc(NCc4nc5ccccc5n4C)cc3)CC2)cc1,?,11.2µM*,-0.6%,16.4µM*,5.9,-2.6%
CN=C1S/C(=C\c2cccc(Cl)c2Cl)C(=O)N1C,-17.4%,/,/,-21.5%,-28.9,/
